# Sampled rows, rich in hits. Any-hit rate of the full collection: about 6.2%.
# HT1080 IDH1KD tx: HT-1080 IDH1 knockdown cell toxicity (counter line); HT-1080 IDH1 knockdown viability, ATP luminescence, 48 h; Potency, µM (titrated, usually from 46.1 µM), for the others: at the top dose activity, negative = toxicity, hits mostly cytotoxic; 2% of 360,000 active;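 also: 0% = DMSO wells and -100% = cell-free medium wells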
#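 Viability of IDH1-knockdown HT-1080 fibrosarcoma cells was assessed by CellTiter-Glo after 48 h at 37 °C with titrated compound; concentration-effect curves were classified by fit quality and response size.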
# KB-3-1 cytotox: KB-3-1 parental cell cytotoxicity. KB-3-1 viability, CellTiter-Glo ATP luminescence, 72 h. 1.4% of 400,000 active. Potency, µM (series often up to 46.1 µM), most hits filed as cytotoxic; also: % is scaled to controls: 0 for no effect and ±100 for the full control effect; nearly all actives have a fitted effect of over 60% in size
#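 72 h, 37 °C compound treatment of KB-3-1 parental cells; CellTiter-Glo added, 10 min, luminescence read. Data corrected against DMSO-only plates and normalized before curve fitting.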
# HT1080-NT tox: kills 2HG-producing HT-1080-NT fibrosarcoma cells; HT-1080-NT fibrosarcoma viability, CellTiter-Glo ATP luminescence, 48 h; Potency, µM (doses to about 46.1 µM), for inactives: top-dose activity, negative = less viability, actives largely listed as cytotoxic; 1.6% of 360,000 active; AID 686970;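 also: NT is the 2HG producing partner of a matched IDH1 knockdown line; 0% = DMSO-treated cells and -100% = media-only wells without cells; nearly all actives have a fitted effect of over 55% in size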
#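 Compounds were tested in concentration-response format on HT-1080-NT cells for 48 hours at 37 degrees C. Cell viability came from CellTiter-Glo luminescence; curves were classified by r2, response magnitude and activity.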
# KB-V1 cytotox: KB-V1 MDR subline cytotoxicity | KB-V1 MDR cells viability, CellTiter-Glo, 72 h | Potency, µM (doses to about 46.1 µM), usual class: cytotoxic | 3.4% of 400,000 active | AID 1347076; also: % is scaled to controls: 0 for no effect and ±100 for the full control effect; nearly all actives have a fitted effect of over 60% in size
#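 qHTS viability screen in drug-selected KB-V1 MDR cells: 72 h compound treatment at 37 degrees C, ATP luminescence end point.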
# S2 tox: reduces viability in counter-screen for ATXN expression inhibitors; 0.49% of 400,000 active; S2 cells (HEK-293 line with an ATXN2-luciferase reporter) viability, CellTiter-Fluor protease fluorescence, 24 h; Potency, µM (highest dose often 56.7 µM), most hits filed as cytotoxic; AID 651635; also: nearly all actives have a fitted effect of over 40% in size
# ATXN2 expr inh: reduces ATXN2 reporter expression in HEK-293 cells; Potency, µM (titrated, usually from 57 µM), for the others: at the highest dose activity change, negative = inhibition, hits mostly inhibitors; AID 1745845; 0.72% of 360,000 active; HEK-293 ATXN2-luciferase reporter, luminescence, 24 h; also: % is scaled to controls: 0 for no effect and ±100 for the full control effect; nearly all actives have a fitted effect of over 55% in size
#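 qHTS (up to 57 uM final) was run with 24 h compound exposure of reporter cells at 37 °C. Each well was multiplexed: SteadyGlo luminescence measured ATXN2-luciferase expression after a fluorogenic Gly-Phe-AFC viability readout (25 uM final).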
# Starred values were filed as active, the others as inactive; i = inactive; ? = inconclusive; · = no result given; ! = not active in a repeat; [ ] = another dose, or the depositor's remark. Calls follow the shape of the dose curve; as a rule, active = well fitted curve in the direction sought with a large enough effect; inconclusive = small, poorly fitted or top-dose-only effect, or another doubt; inactive = no such curve, though single readings can be large; an effect the other way counts as inactive or inconclusive. Potency is read from the fitted curve at half-maximal effect.
SMILES,HT1080 IDH1KD tx,KB-3-1 cytotox,HT1080-NT tox,KB-V1 cytotox,S2 tox,ATXN2 expr inh
COc1ccc(CNC(=O)C2CCCCN2S(=O)(=O)c2ccc(F)cc2)cc1 (stereo not given),·,i,·,i,i,-14.9%
CC(C)CSC1=NSC2=NC(=O)/C(=C\c3cccs3)C(=N)N12,-13.6%,?,-1.4%,?,i,22.5%
CC(C=CC=C(C)C=CC1=C(C)CCCC1(C)C)=CC=CC=C(C)C=CC=C(C)C=CC1=C(C)CCCC1(C)C,·,·,·,·,·,9.2%
CN(C)S(=O)(=O)c1ccc(C(=O)Nc2nnc(-c3cccs3)o2)cc1,?,i,-28.8%,?,?,·
CN(C)c1ccc(C(=O)NCc2ccc3c(c2)CCN3C(=O)c2ccccc2)cc1,·,i,·,i,·,·
O=C(COC(=O)/C=C/c1cccs1)Nc1nc(-c2ccccc2)cs1,-12.9%,i,-21.4%,i,i,4.0%
CC(C)OP(=O)(OC(C)C)C(NC(=O)c1ccc(Br)cc1)c1ccccc1 (stereo not given),?,?,20µM*,3.66µM*,i,-30.6%
CN(CC(=O)NC1CCN(Cc2ccccc2)CC1)S(=O)(=O)c1ccc(Br)s1,2.0%,23.1µM*,-0.8%,?,i,-21.6%
COC(=O)C1CCN(Cc2ccc3c(c2)CN(C(=O)c2ccc(-n4cnnn4)cc2)CCO3)CC1,·,·,·,·,i,·
Cc1cc2cc(CCNC(=O)c3ccc(C)c([N+](=O)[O-])c3)c(=O)[nH]c2cc1C,4.8%,i,6.2%,6.51µM*,?,-19.0%
CCCCOc1ccc(/C=C/C(=O)Nc2ccc([N+](=O)[O-])cc2C)cc1,-0.7%,i,-6.5%,i,i,6.6%
COc1cccc(/C=N/NC(=O)c2ccc(=O)[nH]n2)c1O,23.1µM*,i,?,i,i,·
Cc1ccc(C)c(NC(=O)CCC(=O)N/N=C/c2cc([N+](=O)[O-])ccc2O)c1,?,?,-16.3%,?,i,?
FC(F)(F)c1cc(CCN2CCNC[C@@H]2CC2CCCCC2)cc(C(F)(F)F)c1,?,i,?,i,·,22.4µM*
O=C(CCNS(=O)(=O)c1ccc2c(c1)CCN2C(=O)C1CC1)Nc1ccc(Cl)cc1,·,i,·,i,i,-25.7%
O=[N+]([O-])c1ccc(O)c(C2=NNC(c3ccccc3F)C2)c1 (stereo not given),?,?,20.6µM*,?,i,?
CCOc1ccccc1NC(=O)CN(c1ccc(OC)cc1)S(=O)(=O)c1c(C)noc1C,5.17µM*,5.8µM*,5.17µM*,2.59µM*,i,-17.6%
COc1ccc2c(c1)Sc1ccccc1N2CCN(C)C,-29.7%,?,-28.0%,i,i,-2.9%
Cc1ccc(CN2C(=O)c3ccccc3Sc3ccc(C(=O)NCCN4CCOCC4)cc32)cc1,9.2µM*,?,11.6µM*,?,i,-36.9%
COC1=C2C[C@H](C)C[C@H](OC)[C@@H](O)[C@@H](C)C=C(C)[C@H](OC(N)=O)[C@@H](OC)C=CC=C(C)C(=O)NC(=CC1=O)C2=O,·,?,·,i,·,·
CC(C)(C)C1=CC(=O)C(=O)C(C(C)(C)C)=C1,?,i,?,13µM*,12.6µM*,·
CC(=O)c1cccc(NC(=O)CCCOc2ccc(C)cc2)c1,4.8%,i,-1.8%,?,i,0.8%
Cc1ccc(-c2c[n+](CC(=O)c3ccc(Br)cc3)c3n2CCCCC3)cc1,?,?,20.6µM*,i,?,?
C=CC[n+]1c(-c2ccc(OC)c(OC)c2)csc1NNC(=O)Nc1ccccc1,15.8µM*,?,?,18.4µM*,?,?
O=C(c1cc(COc2ccc3ncccc3c2)on1)N1CCCCCC1,?,?,3.66µM*,i,i,-4.6%[11.3 µM]
SMILES,HT1080 IDH1KD tx,KB-3-1 cytotox,HT1080-NT tox,KB-V1 cytotox,S2 tox,ATXN2 expr inh
COc1ccc2c(C)c(CC(=O)NCc3ccccc3Cl)c(=O)oc2c1OC,·,i,·,i,i,-0.7%
CCOC(=O)[C@@H](N)CCC(=O)N[C@@H](CSCc1ccccc1)C(=O)N[C@@H](C(=O)OCC)c1ccccc1,·,·,·,·,·,-2.0%
O=c1c2cc(N3CCOCC3)ccc2[nH]c(=S)n1CCCN1CCCCCC1,-5.2%,i,-11.9%,i,·,·
Cc1cc(Br)ccc1NC(=O)CN1C(=O)C2C3CC(c4ccccc4)C(C3)C2C1=O (stereo not given),-24.3%,i,-12.2%,20.6µM*,i,?
Cc1ccc(S(=O)(=O)c2c(C)cc(C)nc2Cl)cc1,-1.1%,i,0.4%,13µM*,i,0.1%
O=C(c1cccc(F)c1F)N1CCOc2ccc(CN3CCN(Cc4ccccn4)CC3)cc2C1,·,·,·,·,i,·
Cc1ccc(-n2c3c(c(O)c(-c4ccccc4)c2=O)C(=O)CC(C)(C)C3)cc1,5.5%,i,0.5%,11.6µM*,?,2.7%
N#Cc1ccccc1NC(=O)Cn1cnc2onc(-c3cccc(F)c3)c2c1=O,·,i,·,i,i,-5.5%
Cc1cccc(NC(=O)c2onc3c2CCCC3)n1,?,?,-28.0%,13µM*,i,-24.9%
CC1CCN(S(=O)(=O)c2cc(C(=O)NCCc3ccccc3)n(C)c2)CC1,·,i,·,i,i,-12.8%
CN(C)c1ccc(/C=C/C=C2/C=Cc3ccccc32)cc1,·,i,·,i,·,·
COc1ccc(-c2coc3cc(OC(=O)N4CCOCC4)ccc3c2=O)cc1,-4.8%,i,22.5%,?,i,-3.7%
Cc1ccccc1C(=O)NNc1ccc(-c2csnn2)cc1,8.2µM*,i,?,i,i,-33.3%
COc1ccc(NS(=O)(=O)c2cc(Br)cc3c2N(C(C)=O)CC3)cc1,11.6µM*,4.11µM*,18.4µM*,9.2µM*,i,-25.0%
COc1ccccc1CNc1nc(NCCNC(C)=O)c2sccc2n1,16.8%,i,16.1%,i,i,0.3%
COc1ccccc1NC(=O)CSc1nc2ccccc2c(=O)n1CCC(=O)NC1CCCCC1,·,i,·,i,i,-3.0%
CC1=C(C(=O)Nc2ccccc2)C(c2cccc(Cl)c2)n2nc(SCC(=O)c3ccc(C)cc3)nc2N1 (stereo not given),·,i,·,i,i,6.8%
CC(C)OC(=O)C1=CN(C(=O)c2ccc(F)c(F)c2)CC(C)(C)c2c1[nH]c1ccccc21,·,·,·,·,·,5.7%
COc1ccccc1NS(=O)(=O)c1cccc(C(=O)NCC(c2ccccc2OC)N2CCCC2)c1 (stereo not given),-6.7%,i,-10.7%,i,i,-14.5%
COc1cccc(-c2ccc(NC(=O)C3CCCN(Cc4cnn(C(C)C)c4)C3)cc2)c1 (stereo not given),?,?,18.4µM*,i,i,?
Cc1ccc(S(=O)(=O)N(CC(=O)N2CCN(c3ccccc3F)CC2)C2CCCCC2)cc1,-11.1%,?,-1.3%,4.61µM*,i,-11.2%

# Compound activity from PubChem BioAssay.
